Laboratory results from PubChem BioAssay AID1347416 (National Center for Advancing Translational Sciences (NCATS), 2020).
Hit rate of the full screen: of about 4,100 compounds, about 1,600 (39%) were called active. Inconclusive results (about 25%) are left out. Calls come from the whole dose curve; as a rule, active = well fitted inhibition curve with a large enough effect; inconclusive = small, poorly fitted or top-dose-only effect; inactive = no such curve, though single readings can be large or run the other way. This is one part of the list.

assay: qHTS Validation assay for Inhibitors of Plasmodium falciparum Dd2 growth in vitro; note: nearly all actives have a fitted effect of over 70% in size; conditions: P. falciparum Dd2 in RBCs, SYBR Green growth, 72 h; series mostly up to 28.7 µM
How it was run: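 P. falciparum Dd2-infected red blood cells (2.5% hematocrit, 0.3% parasitemia) grown 72 h at 37 °C under 5% O2 with compounds in a titration, 29 uM to 0.5 nM final. Growth read as SYBR Green-1 fluorescence after ~16 h lysis; artesunate 300 nM as positive control.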
Potency is the fitted concentration of half-maximal effect.

Potency, inactive:
COc1ccc(C2C=C(c3ccccc3)Nc3nc(NS(=O)(=O)c4ccccc4)nn32)cc1 (stereo unspecified)
COC(C)c1ccc(-c2cc(C(=O)O)cc(S(=O)(=O)NC(C)C)c2)cc1 (stereo unspecified)
CCN(CC)CCNC(=O)c1cn(CC)c2ccc(S(=O)(=O)N3CCOCC3)cc2c1=O
Cc1cccc(CC(=O)N2CCCC(n3cc(-c4nc(-c5ccccc5)no4)nn3)C2)c1 (stereo unspecified)
COc1ccc(-c2noc(-c3cccn3CC(=O)Nc3cc(C)ccc3C)n2)cc1F
Cc1ccc(Sc2ccc(N3CCCC(C(=O)Nc4ccc(F)c(Cl)c4)C3)nn2)cc1 (stereo unspecified)
O=c1nc2ccccn2c2ccc(S(=O)(=O)N3CCCCC3)cc12
O=C(CSc1nnc(Cc2cccs2)n1-c1ccc(Cl)cc1)NCc1ccc2c(c1)OCO2
CC(C)(C)OC(=O)N1CCC(CNC(=O)c2ccc(F)cc2)CC1
CN(C1CCc2nn(CC3CC3)c(=O)n2CC1)S(=O)(=O)c1cccs1 (stereo unspecified)
O=C(c1ccccc1)N1CCC(N(Cc2cccnc2)C2CCOCC2)CC1
Cc1ccc2oc(-c3cccc(NC(=O)c4cccc5c(Cl)cccc45)c3)nc2c1
CCOC(=O)c1c(C)c(-c2ccccc2)n(CC(=O)NC2CCCCCC2)c1C
CCC(Sc1nc2c(c(=O)n1CC)SC(C)C2)C(=O)OC (stereo unspecified)
CC1CC(C)CN(C(=O)CNC(=O)c2sc3ccccc3c2Cl)C1 (stereo unspecified)
O=C(Nc1cccc2ccccc12)O[C@@H]1CO[C@H]2[C@@H]1OC[C@@H]2n1nnnc1-c1ccc(-c2ccccc2)cc1
Cc1nc(-c2cccc(Cl)c2)n(CC(=O)NCc2ccc(F)cc2)c(=O)c1CCO
O=C(Cc1cccc(F)c1)N1CCC(Oc2ccccc2-c2nc(C3CC3)no2)C1 (stereo unspecified)
CN(C)c1cccc(C(=O)N2CCC(c3n[nH]c(=O)n3-c3ccccc3)CC2)c1
COc1ccc(CNC(=O)CCc2c(C)nn(-c3ccc(N4CCOCC4)nn3)c2C)cc1
Cc1ccc(NC(=O)c2cc3n(n2)CC(c2ccc(Cl)cc2)OC3)cc1 (stereo unspecified)
COc1ccccc1CC(=O)NCCn1ccn2nc(-c3ccc(C)c(C)c3)cc2c1=O
O=C(Nc1cccc(C(F)(F)F)c1)C1CCN(S(=O)(=O)c2cccc3nsnc23)CC1
CN(C1CCOCC1)C1CCN(C(=O)c2cccc(Cl)c2)CC1
COCCn1cnc2ccc(Nc3ccc(C(F)(F)F)cc3)nc2c1=O
O=C(NC1CCN(c2cnn(CC3CC3)c(=O)c2)CC1)c1ccc2c(c1)OCO2
Cc1cccc(C(=O)NCc2nnc3c(-c4nc(C(C)C)no4)cccn23)c1
CC(C)(C)C(=O)NC(=S)Nc1ccccc1N1CCCC1
COc1ccc(C(=O)N2CCC(n3c(C)cnc3-c3ccccc3)CC2)c(OC)c1
CC(Oc1ccccc1)C(=O)Nc1cnc(-c2cccc(Cl)c2)nc1 (stereo unspecified)
CC(=O)c1c(C)[nH]c(C(=O)COc2ccc3ccc(=O)oc3c2)c1C
Cn1cnc(S(=O)(=O)N2CCCC(Cc3noc(-c4cccnc4)n3)C2)c1 (stereo unspecified)
CC(C)NC(=O)CSc1nnc(CNC(=O)OC(C)(C)C)n1C
COCC1CN(C)CC12CCN(C(=O)CC1=CCCCC1)CC2 (stereo unspecified)
CC(C)c1cccc(NC(=O)C2CCN(C(=O)c3ncn4c3COC(c3ccccc3)C4)CC2)c1 (stereo unspecified)
c1csc(-c2nc3nccc(-c4cc5ccccc5o4)n3n2)c1
COc1cc(OC)c(C(=O)N2CCCC2)cc1OC
CC(Sc1nc2sccc2c(=O)n1-c1ccccc1)C(N)=O (stereo unspecified)
CN(C)c1ccc(CC(=O)N2CC[C@@](C)(O)[C@@H](O)C2)cc1

Potency, active:
CCOC(=O)c1c(C)oc2nc(C)nc(Nc3ccc(CC)cc3)c12 7.5 µM
Cc1nc(-c2ccc(F)cc2)n(CC(=O)Nc2cccc(Cl)c2)c(=O)c1CCO 15 µM
CCCCC(O)(c1ccc(CC)cc1)C(CN1CCOCC1)c1ccccc1 (stereo unspecified) 4.73 µM
Cc1nn2c(c1-c1ccccc1[S+](C)(=O)[O-])N(CCC(C)C)CCC2 9.68 µM
CC(NCc1ccccc1O)C12CC3CC(CC(C3)C1)C2 (stereo unspecified) 0.0944 µM
C=CCCC(CN1CCCC1)Oc1ccc(C(=O)N2CCCC2)cn1 (stereo unspecified) 13.3 µM
Cc1cccc(C)c1-n1ncc(C(=O)NCCCN2CCC(C)CC2)c1C1CCN(C(=O)OC(C)(C)C)CC1 15 µM
N=c1c2c(n(Cc3ccc(F)cc3)c3c1CCC3)CCC2 3.35 µM
COc1cc(C)ccc1OCCSc1nc2ccc(NC(=O)c3cccs3)cc2s1 13.3 µM
Cn1cccc1CN1CCC(N2CC(OCC3CC3)C23CCCCC3)CC1 (stereo unspecified) 7.5 µM
CCOC(=O)c1nnn(-c2nonc2N)c1-c1ccc(OC)cc1 5.31 µM
CCOC(=O)c1nnn(-c2nonc2N)c1-c1ccc(Cl)cc1 5.31 µM
CCOC(=O)c1nnn(-c2nonc2N)c1-c1ccc(C)cc1 5.31 µM
CCOC(=O)c1nnn(-c2nonc2N)c1-c1ccc(Br)cc1 2.66 µM
Cc1ccc(C)c(-n2c(-c3ccc(Br)cc3)csc2=NC(=O)c2ccccc2F)c1 4.73 µM
CCn1c(/C=C/c2cc(Br)ccc2O)nc2ccccc2c1=O 4.22 µM
CN1CCN(c2nc(Nc3ccc(O)cc3)nc3ccccc23)CC1 4.22 µM
C/C=C/c1cc(CN2CCN(c3ccccc3)CC2)c(O)c(OC)c1 5.96 µM
CC(C)(C)n1nnnc1C(c1cccnc1)N(Cc1ccccc1)Cc1ccco1 (stereo unspecified) 5.31 µM
CCOC(=O)c1ccccc1NC(=O)C(C)Oc1ccccc1 (stereo unspecified) 10.6 µM
O=C(NC1CC1)c1ccccc1OCC1CCCN(Cc2cccc3[nH]ccc23)C1 (stereo unspecified) 5.96 µM
COc1cccc(OC)c1C(=O)NC(=S)Nc1ccc2c(c1)C(=O)N(C)C2=O 0.944 µM
O=C(NCCNc1ccnc2cc(Cl)ccc12)c1ccccc1F 1.68 µM
COc1cnc(-c2ccccn2)nc1Sc1c(Cl)cccc1Cl 2.99 µM
CCN1CCN(Cc2ccc(NC(=O)c3cc(NC(=O)c4cnn(-c5ccccc5)c4N)cc(OC)c3)cc2C(F)(F)F)CC1 2.11 µM
Cc1c(Cl)cccc1Nc1nn2c(=O)c3ccc(C(=O)N(C)Cc4ccccc4)cc3nc2s1 16.8 µM
COc1ccc(-n2c(-c3ccc(Br)cc3)c[n+]3c2CCc2ccccc2-3)cc1 4.22 µM
c1ccc(-c2ccc3ncc(Nc4cccnc4)n3n2)cc1 4.85 µM
CCCSc1ccc([C@H]2N[C@@](Cc3ccccc3)(C(=O)OC)[C@H]3C(=O)N(CC)C(=O)[C@@H]23)cc1 5.31 µM
CC(=O)N1c2c(cc(Br)cc2S(=O)(=O)N2CCN(c3cc(C)ccc3C)CC2)CC1C (stereo unspecified) 11.9 µM
Cc1ccc(S(=O)(=O)N[C@@H]2CN(C)C[C@H]2CN(C)C)cc1F 15 µM
C=CCOC(=O)Nc1nc2c(s1)C[C@@H]1[C@](C)(CO)[C@H](O)CC[C@@]1(C)[C@@H]2CC(=O)NC1CCCCC1 3.76 µM
COc1ccc(CN[C@@H]2C=C[C@@H](c3c(C)nn(-c4ccc(OC)cc4)c3C)C2)cc1 4.85 µM
Cc1ccc(N(Cc2cccs2)C(=O)C(C)Oc2ccc(Cl)c(C)c2)cc1 (stereo unspecified) 7.5 µM
Cc1c(O)c(CN2CCCCC2)cc2c1oc(=O)c1ccccc12 0.75 µM
Cc1cc(O)c(-c2cc(C(=O)Nc3ccc(S(=O)(=O)N4CCOCC4)cc3)[nH]n2)cc1C 1.68 µM
Cc1ccc(-c2c(C(=O)N/N=C/c3cccc(Cl)c3)nnn2-c2nonc2N)cc1 0.237 µM
CN1CCN(c2ccc3ncc(Nc4ccccc4-c4ccccc4)n3n2)CC1 0.863 µM
Cc1ccnc2nc(C(=O)Nc3cc(Cl)ccc3N3CCOCC3)nn12 4.73 µM
Cc1ccc(C)c(NC2=C(c3ccc(C(F)(F)F)cc3)C(=O)c3ccccc32)c1 4.73 µM
COc1ccc(C2C(C(=O)N3CCCCC3)CC(=O)N2c2ccc(OC)cc2)cc1 (stereo unspecified) 7.5 µM
CCc1nc2c(c(-c3ccc(O)cc3)n1)CCN(Cc1ccc(OC)cc1)CC2 6.68 µM
Nc1nc(-c2ccccn2)nc(N)c1Cc1ccc(Cl)cc1Cl 7.5 µM
Cc1ccc(CNC(=O)c2ccc(N3CCC4(CC3)CC(c3cccc(Br)c3)=NO4)c(NC(=O)c3ccco3)c2)cc1 8.41 µM
O=C(c1ccc(OC2CCN(Cc3c[nH]c4ccccc34)CC2)cc1)N1CCCCC1 15 µM
CC1(C)N=C(N)N=C(N)N1c1ccc(OCCCOc2ccccc2)c(Cl)c1 2.99 µM
COc1ccc(C2=C(C(C)=O)Sc3nnc(-c4ccc(Cl)cc4)n3N2C(C)=O)cc1OC 3.76 µM
COc1cccc(NC(=O)CN(C)C(=O)c2oc3c(ccc4ccccc43)c2C)c1 0.75 µM
Cc1ccccc1Oc1nc(-c2ccccn2)nc2ccccc12 6.68 µM
Cc1cc(C(=O)CN2C(=O)NC(c3ccccc3)(c3ccccc3)C2=O)c(C)n1Cc1ccco1 8.41 µM
COC(=O)C1=C(C)NC(C)=C(C(=O)OCCCN2CCC(c3ccccc3)(c3ccccc3)CC2)C1c1cccc([N+](=O)[O-])c1 (stereo unspecified) 2.99 µM
CCCOc1ccc(-c2nonc2NC(=O)c2cc(OC)c(OC)c(OC)c2)cc1OCCC 5.96 µM
